# BAZ2B inh – blocks human BAZ2B. AlphaScreen BAZ2B-H3K14Ac peptide displacement. Potency, µM (highest dose often 114 µM), for the others: at the highest dose activity change, negative = inhibition, most hits filed as inhibitors. 360,000 compounds, 4.4% hits; also: % is scaled to controls: 0 for no effect and ±100 for the full control effect; nearly all actives have a fitted effect of over 60% in size
#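 Complex of BAZ2B and biotin-H3K14Ac (50 nM apiece) forms over 30 min at RT, then faces library compounds up to 110 uM for another 30 min; AlphaScreen beads added, 20 min dark incubation, luminescence read.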
# HP1b binding inh – inhibitors of HP1-beta chromodomain binding to methylated histone tails. AlphaScreen HP1-beta / biotin-H3K9me3 peptide binding. AID 540317. Potency, µM (top dose mostly 114 µM), inactives show at the top dose activity change, negative = inhibition, actives largely listed as inhibitors. 390,000 compounds, 0.56% hits; also: nearly all actives have a fitted effect of over 70% in size
# Target sequence (P83916 whole entry, looked up): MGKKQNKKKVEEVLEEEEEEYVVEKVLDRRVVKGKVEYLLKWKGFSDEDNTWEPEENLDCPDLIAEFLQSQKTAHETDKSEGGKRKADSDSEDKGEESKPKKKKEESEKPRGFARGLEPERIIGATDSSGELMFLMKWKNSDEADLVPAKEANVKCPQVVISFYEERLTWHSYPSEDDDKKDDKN
#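 Compound inhibition of the preformed complex between 50 nM HP1-beta and 50 nM biotinylated H3K9me3 peptide was read by AlphaScreen. Buffer was PBS pH 7.4 with 0.01% Tween-20. Incubations ran 30 min at room temperature, with 10 ug/mL donor/acceptor beads.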
# PLK1 PBD inh – PLK1 (human) polo-box domain binding inhibition; P53350; Plk1 PBD binding of FITC phosphopeptide, fluorescence polarization; Potency, µM, inactives show max response, negative = inhibition, usual class: inhibitors; 360,000 compounds, 2.8% hits; AID 720504; also: series mostly up to about 57 µM; % is scaled to controls: 0 for no effect and ±100 for the full control effect; nearly all actives have a fitted effect of over 65% in size
# JMJD2A Tudor – inhibitors of human JMJD2A Tudor domain | O75164 | AlphaScreen JMJD2A-Tudor / H3K4me3 peptide binding | Potency, µM (highest dose often 114 µM), for inactives: top-dose activity change, negative = inhibition, most hits filed as inhibitors | 390,000 compounds, 4.4% hits; also: % is scaled to controls: 0 for no effect and ±100 for the full control effect; nearly all actives have a fitted effect of over 50% in size
# G9a block – inhibitors of human histone lysine methyltransferase G9a; Q96KQ7; G9a H3K9 monomethylation, AlphaScreen, 2 h; Potency, µM (doses to about 102 µM), for inactives: at the highest dose activity, negative = inhibition, hits mostly inhibitors; 350,000 compounds, 8.8% hits; AID 504332; also: % is scaled to controls: 0 for no effect and ±100 for the full control effect; nearly all actives have a fitted effect of over 75% in size
#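 AlphaScreen detection with an anti-monomethyl H3K9 antibody quantified product after a 2 h room-temperature reaction containing 500 nM biotinylated H3K9 peptide, 20 µM SAM and 20 nM enzyme, which had been preincubated 15 min with compound.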
# VDR inh – blocks the human vitamin D receptor; VDR-SRC2-3 peptide fluorescence polarization, 2 h; Potency, µM, inactives show max response, negative = inhibition, most hits filed as inhibitors; 400,000 compounds, 0.93% hits; also: % is scaled to controls: 0 for no effect and ±100 for the full control effect
# Target sequence (P11473 whole entry, looked up): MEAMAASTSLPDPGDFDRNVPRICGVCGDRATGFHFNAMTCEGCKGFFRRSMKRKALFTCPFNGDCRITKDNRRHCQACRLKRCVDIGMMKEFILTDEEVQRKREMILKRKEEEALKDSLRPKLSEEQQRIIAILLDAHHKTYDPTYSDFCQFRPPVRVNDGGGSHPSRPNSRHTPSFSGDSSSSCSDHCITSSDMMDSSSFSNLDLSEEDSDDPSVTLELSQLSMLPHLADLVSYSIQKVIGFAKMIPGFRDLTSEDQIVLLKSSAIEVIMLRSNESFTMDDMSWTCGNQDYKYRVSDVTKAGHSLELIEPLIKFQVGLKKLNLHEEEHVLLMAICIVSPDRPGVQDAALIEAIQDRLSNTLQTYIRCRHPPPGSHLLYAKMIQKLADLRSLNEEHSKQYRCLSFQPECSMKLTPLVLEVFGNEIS
#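 Fluorescence polarization assay measuring small-molecule disruption of VDR binding to the coregulator peptide SRC2-3. Compounds were pin-transferred (23 nl) into the reagent mix and incubated 2 h at room temperature before reading.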
# Starred values were filed as active, the others as inactive; ? = inconclusive; . = no result shown; ! = a repeat was not active; [ ] = remark or other dose. Shown are actives, neighbours in structure and some others; about 11% of the full set was active somewhere. Calls follow the shape of the dose curve; as a rule, active = well fitted curve in the direction sought with a large enough effect; inconclusive = small, poorly fitted or top-dose-only effect, or another doubt; inactive = no such curve, though single readings can be large; an effect the other way counts as inactive or inconclusive. Potency is read from the fitted curve at half-maximal effect.
SMILES,BAZ2B inh,HP1b binding inh,PLK1 PBD inh,JMJD2A Tudor,G9a block,VDR inh
O=C(NCc1cccnc1)NC1(C(F)(F)F)Oc2ccccc2O1,8%,34%,2%,-17%,40µM*,5%
Cc1ccsc1/C=C/C1=Cc2c(sc(NC(=O)CSc3n[nH]c(N)n3)c2C#N)C(C)(C)C1,?,-20%,-27%,?,35µM*,6%
Cc1onc(-c2c(F)cccc2Cl)c1C(=O)OCC(=O)NCc1ccccc1,11%,47%,6%,6%,-12%[2.33 µM],-18%
CCCCCC[n+]1ccccc1/C=C/c1ccc(N(C)C)cc1,.,.,59%,.,.,.
O=C(CSc1ccc(-c2ccccn2)nn1)c1ccc([N+](=O)[O-])cc1,8.9µM*,6%,-13%,?,40µM*,-4%
COC(=O)c1c(NC(=O)c2cc(=O)c3ccc(C)c(C)c3o2)sc2c1CCCC2,-9%,43%,.,-10%,6%[59 µM],9%
COc1cc(-c2noc(C)c2C(=O)NCCc2c[nH]c3ccccc23)cc(OC)c1OC,50µM*,14%,-8%,?,32µM*,2%
O=C(CN1CCCC1)Nc1cccc(Cl)c1Cl,-24%,31%,4%,14%,4%[0.501 µM],0%
O=C1N=c2ccccc2=C1c1sc(NS(=O)(=O)Cc2ccccc2)nc1O,?,6%,?,?,-18%[59 µM],-19%
O=C(CC1N=C2c3ccccc3N=C(SCc3ccccc3F)N2C1=O)NCc1cccs1 (stereo not given),-14%,2%,.,-24%,3%[59 µM],4%
O=C(O)CCc1ccc(-c2cccs2)n1Cc1ccco1,50µM*,5%,-15%,?,?,-5%
Cc1ccccc1NC(=O)c1ccc(Cl)c(NC(=O)c2cccnc2)c1,-2%,.,.,.,-47%,.
CCC(C(=O)NC1C(=O)N2C(C(=O)O)=C(CSc3nnc(C)s3)CSC12)c1ccccc1 (stereo not given),-26%,19%,24µM*,?,?,?
CCN(CC)c1ccc(C2Nc3cccc4cccc(c34)N2)cc1,-28%,?,2%,?,.,-3%
COc1ccc(CN2C(=O)c3cccnc3C2=O)cc1S(=O)(=O)NC1CCCCC1,79µM*,32%,8%,21%,6%,-19%
Cc1noc(C)c1CSc1nnc(-c2ccccc2)n1N,-4%,?,21µM*,?,3.2µM*,?
N#Cc1ccccc1,-5%,27%,-18%,-1%,15%[0.501 µM],-3%
Cc1ccc(-c2nc(C(=O)NCc3ccc(Cl)cc3)c3n2CCCCC3)cc1,4%,16%,.,-7%,6%[59 µM],-4%
CC1CCN(S(=O)(=O)c2ccc3c(c2)N(CC(=O)NC(C)C)C(=O)CS3)CC1,0%,15%,.,-15%,5%[59 µM],-5%
O=S(=O)(/C=C/c1ccccc1)N1CCc2ccccc2C1,18%,71%,6%,54%,37%,10%
O=C(CN1CCCc2ccccc21)Nc1cc(S(=O)(=O)N2CCCC2)ccc1Cl,-31%,33%,-6%,-23%,25µM*,-12%
O=C(COC(=O)c1cc(S(=O)(=O)N2CCOCC2)ccc1O)NCc1ccc2c(c1)OCO2,3%,31%,-3%,-13%,-48%,-3%
Clc1cccc2sc(N3CCCCC3)nc12,155%,233%,0%,105%,14%[12.7 µM],9%
Cc1ccc2c(c1)c(=O)c(C(=O)c1ccc3c(c1)OCO3)cn2Cc1cccc(F)c1,-23%,22%,.,-11%,-3%[59 µM],6%
O=C(O)c1ccc2c(c1)C(=O)N([C@H](Cc1ccc(C(F)(F)F)cc1)C(=O)O)C2=O,5%,.,.,-6%,-1%[12.7 µM],.
SMILES,BAZ2B inh,HP1b binding inh,PLK1 PBD inh,JMJD2A Tudor,G9a block,VDR inh
O=c1cc(-c2ccc(O)c(O)c2)oc2cc(O)c([C@@H]3O[C@H](CO)[C@@H](O)[C@H](O)[C@H]3O)c(O)c12,.,11%,3%,32µM*!,.,-5%
CCC(CC)C(=O)N1CCN(c2ccccc2)CC1,-17%,35%,-14%,-17%,79µM*,-2%
CCc1cccc(C)c1NC(=O)C(CC)n1nc(C)c2c(C)n(-c3ccccc3)nc2c1=O (stereo not given),-19%,0%,.,-13%,-7%[59 µM],-1%
CCOC(=O)c1[nH]c2ccccc2c1NC(=S)Nc1cc(C)ccc1C,?,-6%,?,?,45µM*,-23%
COC(=O)c1cc(S(=O)(=O)N2CCOCC2)ccc1Sc1ccccc1N,-7%,2%,?,-22%,20µM*,6%
c1ccc(Cn2c(-c3ccco3)nc3nc4ccccc4nc32)cc1,-4%,32%,-20%,-21%,8%[59 µM],18%
COC(=O)[C@@]1(C)[C@H]2C(=O)N(Cc3ccccc3)C(=O)[C@H]2[C@H]2CN=C(SCc3ccccc3)N21,.,26%,-18%,?,.,-13%
Cc1ccc(C)c(-n2c(SCC(=O)N3CCCC3)nnc2-c2ccccn2)c1,32µM*,31%,-3%,?,8%[59 µM],23%
CC1=NN(c2ccc(F)cc2)C(=O)C1C(c1cccc(O)c1)c1c(C)[nH]n(-c2ccc(F)cc2)c1=O (stereo not given),-32%[57.1 µM],-38%,5.3µM*,23%[11.4 µM],?,-13%
O=C(Cc1c[nH]c2ccccc12)Nc1cccc(S(=O)(=O)N2CCCCC2)c1,?,.,.,.,45µM*,.
CCCCOC(=O)c1ccc(NC(=O)Cc2coc3ccc(C(C)C)cc23)cc1,-14%,56%,.,7%,2%[59 µM],13%
CCN(CC)C(=O)C1=C(C)N(CCCN2CCCC2=O)C(=O)C(CC(=O)NCc2cccs2)C1 (stereo not given),.,.,-3%,.,.,.
CSC1=NC(=O)/C(=C\c2cccc3ccccc23)S1,40µM*,-17%,-27%,?,-23%,79µM*
Oc1ccc(N=Nc2ccccc2-c2nn[nH]n2)c(O)c1,50µM*,-5%,?,?,35µM*,-26%
CCn1c2ccccc2c2cc(NC(=O)CSc3nccc(=O)[nH]3)ccc21,-37%,7%,-14%,-27%,35µM*,-20%
C[C@H](NC(=O)c1ccco1)C(=O)Nc1nc(-c2ccccn2)cs1,.,30%,-12%,45µM*,.,-10%
Cc1cccc(NC(=S)N(Cc2ccc(Cl)cc2)Cc2ccc(C(=O)O)cc2)c1,1%,18%,-11%,-15%,-45%,-13%
Cn1c(CN2CCOCC2)nc2cc(NC(=O)COc3ccccc3)ccc21,-14%,-19%,21µM*,56µM*,-2%,?
